Data: PubChem BioAssay (Tox21)
Values without a mark were called inactive. The call rests on the fitted dose curve; in most records, active means well fitted activation curve with a large enough effect in the repeat runs; inconclusive means weak or mixed curves; inactive means flat fitted curve, though single readings scatter.

Assay: Caspase-3/7 induction in CHO-K1 cells by small molecules, qHTS assay (AID 1346980); further: nearly all actives have a fitted effect of over 15% in size
Details: CHO-K1 caspase-3/7 induction, Caspase-Glo luminescence, 17 h; series mostly up to 92.4 µM; caspase-3/7 activation: at the top concentration
Text: National Center for Advancing Translational Sciences [NCATS]
NIH Chemical Genomics Center [NCGC]
U.S. Environmental Protection Agency [EPA]
National Institutes of Environmental Health Sciences [NIEHS]
National Toxicology Program [NTP]
Apoptosis is a process of programmed cell death and plays a central role in the development of multicellular organisms. It is a highly regulated process and induces cell death by activating caspases, which are the members of cysteine aspartic acid-specific protease (caspase) family. Caspases involved in apoptosis are classified by their mechanism of action as initiator caspases (caspase-2, -8, -9 and -10) and executioner caspases (caspase-3, -6, and -7). Inhibition of apoptosis results in number of cancers, autoimmune diseases, inflammatory diseases and viral infection. To identify small molecule compounds that induce apoptosis, a homogeneous, luminescent Caspase-Glo 3/7 assay was used. Wild type CHO-K1 cells were used to screen Tox21 libraries for identifying caspase-3/7 activity inducers.
CHO-K1 cells were dispensed at 1,500 per well in 5uL of culture medium into white solid bottom 1536-well plates (Corning Life Sciences, Corning, NY) using a Multidrop Combi (Thermo Scientific, Waltham, MA) dispenser. The assay plates were incubated at 37 C and 5% CO2 for 5hr, and then 23nL of compounds dissolved in DMSO and positive control were transferred using a Pintool station (Wako, San Diego, CA). The assay plates were incubated at 37C and 5% CO2 for 17hr. For caspase-3/7 activity read, 4uL of Caspase-Glo 3/7 reagent (Promega Corporation, Madison, WI) was added to each well of the assay plates using Flying Reagent Dispenser (FRD, Aurora Discovery, San Diego, CA) and incubated the assay plates at room temperature for 30min. The luminescence signal was quantified using a ViewLux plate reader (Perkin Elmer, Shelton, CT).
On the % scale 0 is the no-effect control and ±100 the full control effect.

Going from `O=C1C=CCCC1` to `CCCC1CCCC(=O)O1` (stereo not given), the “caspase-3/7 activation” value falls from -0.57% to -1.28%.

First: CC(C)(C)c1ccc(CCC=O)cc1
Second: CC(C)C/C=C(\C=O)c1ccccc1
The “caspase-3/7 activation” value of the first is higher: 4.48% for the first, -0.655% for the second.

Compared with `C/C(=C\C(C)CC(C)CC(C)C)C1CC(=O)OC1=O` (stereo not given), `CC(C)=CCCC(C)C=O` (stereo not given) is lower in “caspase-3/7 activation” value: 0.0864% for the first, -0.163% for the second.

Compared with `CCn1nc(Cc2ccccc2)cc1C1CCN(C[C@H]2C[C@H](N(C)[C@@H](C(=O)O)C(C)C)C[C@@H]2c2cccc(F)c2)CC1`, `O=C1c2ccccc2C(=O)C1c1ccc2cc(S(=O)(=O)O)cc(S(=O)(=O)O)c2n1` is lower in “caspase-3/7 activation” value: -0.652% for the first, -6.01% for the second.

First: CC1(C)C(=O)NC(=O)N1CO
Second: CC1(C)CC(O)CC(C)(C)N1[O]
The “caspase-3/7 activation” value of the first is higher: 0.0993% for the first, 0.0291% for the second.

Going from `CS(C)=O` to `CCCCCCCCCC(C)C=O` (stereo not given), the “caspase-3/7 activation” value falls from -0.38% to -1.7%.

Compared with `O=C1OC(=O)C2CC=CCC12` (stereo not given), `Nc1cccc2c(=O)[nH][nH]c(=O)c12` is higher in “caspase-3/7 activation” value: -1.73% for the first, 0.993% for the second.

Going from `O=P(c1ccccc1)(c1ccccc1)c1ccccc1` to `Oc1ccc(Oc2ccccc2)cc1`, the “caspase-3/7 activation” value rises from -0.866% to -0.137%.

First: CCOc1ccc(NC(C)=O)cc1N
Second: CC(=O)Nc1cccc(N)c1
The “caspase-3/7 activation” value of the first is higher: 0.26% for the first, -0.114% for the second.

Going from `FC(F)(Cl)C(F)(Cl)Cl` to `CC(CCl)OC(C)CCl` (stereo not given), the “caspase-3/7 activation” value falls from 0.735% to 0.008%.

First: CCCCCCCCOCCCN
Second: CCCCCCOC(=O)c1ccccc1
The “caspase-3/7 activation” value of the first is higher: 4.08% for the first, 0.76% for the second.

Going from `O=Cc1ccc(Cl)c([N+](=O)[O-])c1` to `COc1ccc(/C=C/S(=O)(=O)NC(=O)c2ccc(C)cc2Cl)cc1`, the “caspase-3/7 activation” value rises from -0.397% to -0.194%.

Going from `N#C[C@@H]1CC(F)(F)CN1C(=O)CNC1CC2CCC(C1)N2c1ncccn1` (stereo not given in full) to `NC(=O)c1ccccc1`, the “caspase-3/7 activation” value falls from 0.855% to -0.706%.

Compared with `O=C(O)c1cccc(C(=O)O)c1C(=O)O`, `CNc1ccccc1` is higher in “caspase-3/7 activation” value: -2.23% for the first, 0.431% for the second.

Compared with `C=CC(C)(O)CC/C=C(/C)CCC=C(C)C` (stereo not given), `CC(C)=CCC[C@H](C)CCO` is lower in “caspase-3/7 activation” value: 1.05% for the first, 0.323% for the second.

First: CCOC(OCC)OCC
Second: S=c1[nH][nH]c(=S)s1
The “caspase-3/7 activation” value of the first is lower: -2.19% for the first, -0.347% for the second.

Going from `Sc1nc(S)nc(S)n1` to `O=C(OCCN1CCOCC1)c1cccnc1Nc1cccc(C(F)(F)F)c1`, the “caspase-3/7 activation” value falls from -0.465% [at 42.5 µM] to -2.67% [at 42.5 µM].

Going from `CCCCCCCCCCCCSCCOCCO` to `CCC1=C(C)CN(C(=O)NCCc2ccc(S(=O)(=O)NC(=O)NC3CCC(C)CC3)cc2)C1=O` (stereo not given), the “caspase-3/7 activation” value falls from 2.13% [at 42.5 µM] to -1.67% [at 42.5 µM].

Compared with `CC(CC(C#N)(c1ccccc1)C(C)C)N(C)C` (stereo not given), `CCC(C(=O)O)c1ccc(N2Cc3ccccc3C2=O)cc1` (stereo not given) is lower in “caspase-3/7 activation” value: 0.18% [at 42.5 µM] for the first, -5.95% [at 42.5 µM] for the second.

Going from `CO[C@@H]1[C@@H](O[C@@H]2O[C@H](C)[C@@H](O[C@H]3C[C@@](C)(O)[C@@H](O)[C@H](C)O3)[C@H](N(C)C)[C@H]2O)[C@@H](CC=O)C[C@@H](C)[C@@H](O[C@@H]2CC[C@H](N(C)C)[C@@H](C)O2)/C=C/C=C/C[C@@H](C)OC(=O)C[C@H]1OC(C)=O` to `NC(=O)c1cc[n+](CC2=C(C(=O)[O-])N3C(=O)[C@@H](NC(=O)Cc4cccs4)[C@H]3SC2)cc1`, the “caspase-3/7 activation” value rises from 0.143% [at 42.5 µM] to 0.164% [at 42.5 µM].
